Assay outcomes from PubChem BioAssay.
This is a sample that favours compounds with a hit; in the whole collection about 1.8% have one here.
p53ts 32C tox: qHTS Screen for Compounds that Selectively Target Cancer Cells with p53 Mutations: Cytotoxicity of p53ts Cells at the Permissive Temperature | H1299-p53A138V at 32C, ATP luminescence viability, 24 h | Potency, µM (series often up to 46.1 µM), without a hit: top-dose activity change, negative = cytotoxicity, hits mostly cytotoxic | 130,000 tested, 0.93% active;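 further: 0% = DMSO and -100% = full killing by reference compound; nearly all actives have a fitted effect of over 55% in size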
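Cells: H1299 p53ts (A138V), 600/well, pre-incubated 16–30 h at 37C. Cpd up to 46 uM, 24 h, 32C. Readout: ATPlite luminescence, 20 min RT. Normalization: DMSO vs tamoxifen 100 uM. AC50 by Hill equation.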
IkB signaling: IkB Signaling; AID 445, 2006; 110,000 tested, 0.04% active; ABC-DLBCL IkBa-CBG/CBR dual luciferase ratio, 4 h; response scale: scaled: untreated 0%, proteasome inhibitor 100%; Potency, µM (doses to about 57.1 µM), for inactives: at the highest dose IkBa stabilization activation; active means well fitted curve in the direction sought with a large enough effect in the signal ratio, not every such curve was filed as active; inconclusive means small, poorly fitted or top-dose-only effect, or a change in a side signal; the % refers to the signal ratio;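 further: the direction sought is a rising ratio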
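Luminescence ratio of IκBα-fused green versus native red beetle luciferase in OCI-Ly3 cells, 4 h post-doxycycline with compound; red signal alone, scaled from basal (0%) to zero light (-100%), flagged nonspecific or cytotoxic effects.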
p53ts 39C kill: qHTS Screen for Compounds that Selectively Target Cancer Cells with p53 Mutations: Cytotoxicity of p53ts Cells at the Nonpermissive Temperature | H1299-p53A138V viability at 39C, ATP luminescence, 24 h | Potency, µM (top dose mostly 46.1 µM), without a hit: at the top dose activity change, negative = cell killing, most hits filed as cytotoxic | 130,000 tested, 1.5% active; further: on the % scale 0 is the no-effect control and ±100 the full control effect; nearly all actives have a fitted effect of over 55% in size
Imprint erasure: qHTS Assay for Compounds that Induce Erasure of Genomic Imprints | 110,000 tested, 0.02% active | Potency, µM (titrated, usually from 60.7 µM), inactives show top-dose activity change, positive = activation, hits mostly activators | mouse ES Peg3-LacZ reporter, beta-gal luminescence, 40 h
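Imprint erasure is scored as LacZ activity from the silenced maternal Peg3 allele in feeder-free female ES cells cultured 40 h with LIF. Luminescence is normalized to in-plate negative controls and fitted to the Hill equation.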
Numbers without * were called inactive; ? = inconclusive; . = no result given; [ ] = another dose, or the depositor's remark. Unless noted, the call rests on the fitted dose curve; in most records, active means well fitted curve in the direction sought with a large enough effect; inconclusive means small, poorly fitted or top-dose-only effect, or another doubt; inactive means no such curve, though single readings can be large; an effect the other way counts as inactive or inconclusive. Potency means the concentration at half of the fitted maximal effect.

SMILES	p53ts 32C tox	IkB signaling	p53ts 39C kill	Imprint erasure
COc1ccc(-c2n[nH]c(C)c2-c2ccc(Cl)cc2)c(O)c1OC	13µM*	?	?	-23%
COc1ccccc1N1CCN(Cc2cc(COC(C)C)c3cccnc3c2O)CC1	?	?	2.5µM*	-37%[10.9 µM]
CC(=O)c1c(C)[nH]c(C(=O)NCc2ccccn2)c1C	-19%	1%	-12%	-13%
O=C(Nc1ccc(F)cc1F)c1c2c(nc3ccccc13)C(=O)N(C1CCCCC1)C2	-2%	?	?	21%[10.9 µM]
CC(=O)Nc1ccc(NC(=O)C2CC(=O)N(c3cccc(C)c3C)C2)cc1 (configuration not stated)	-1%	1%	1%	5%
CC(C)c1ccc(Nc2c(-c3ccccc3O)nc3cnccn23)cc1	?	?	5µM*	-7%[10.9 µM]
Clc1ccc(-c2cn3cc(Cc4ccccc4)sc3n2)cc1	?	?	6.3µM*	-4%[10.9 µM]
CCCC(=O)N1CCc2cc(-c3nc(N)sc3C)ccc21	-12%	-3%	-25%	-22%
Cc1ccc(-n2ncc3c(N4CCCCCC4)ncnc32)cc1	3.2µM*	2%	2.5µM*	-46%[10.9 µM]
Cc1cc(C(=O)COc2ccc3ccc(=O)oc3c2)c(C)n1Cc1cccs1	5%	0%	5%	-19%
O=C(CSc1nc2ccccc2o1)Nc1nc2c(s1)CCCC2	?	?	13µM*	-37%
Cn1cc(C(=O)O)c(=O)c2cc(S(=O)(=O)N3CCOCC3)ccc21	3%	-1%	-4%	-8%[10.9 µM]
Cc1cccc(CNC(=O)Cn2ccc3cc(S(=O)(=O)N4CCC(C)CC4)ccc32)c1	3%	?	16%	-5%[10.9 µM]
Cc1nc2sc(C(c3cccs3)N3CCOCC3)c(O)n2n1 (configuration not stated)	13µM*	?	?	-71%
Cc1nnc(SCC(=O)NCc2ccccc2F)c2nn(-c3ccc(Cl)cc3)c(C)c12	-20%	7%	43%	-10%[10.9 µM]
Cc1cc(OCc2nc(N)nc(N)c2-c2ccc(Cl)c(Cl)c2)ccc1[N+](=O)[O-]	?	-1%[11.4 µM]	?	-16%[10.9 µM]
c1ccc2nc(-c3nc4ccccc4o3)ccc2c1	5µM*	?	5µM*	-91%
Cc1cc(C)cc(OCC(=O)NCCN2CCOCC2)c1	-8%	-1%	-2%	-5%
Cn1c(-c2ccc(Br)o2)nc2ccccc21	7.9µM*	8%	10µM*	-99%
COc1ccccc1-c1nc(-c2ccc(C)nc2OC)no1	?	-6%	?	-32%
Cc1csc2nc(-c3cccc(NC(=O)c4ccccc4Cl)c3)cn12	-21%	-1%	?	-2%[10.9 µM]
Cc1cccc2c1-c1sc(C(=O)N3CCN(c4cccc(Cl)c4)CC3)cc1CO2	9%	?	-16%	-6%[10.9 µM]
CCOC(=O)c1ccc(N2C(=O)c3n[nH]c(-c4cccs4)c3C2c2ccc(CC)cc2)cc1 (configuration not stated)	?	?	10µM*	6%[10.9 µM]
CCN(CC)CCCNC(=O)c1nn(C)c2c1CSc1ccccc1-2	?	?	20µM*	8%[10.9 µM]
Cc1ccc(-n2nc3c(N4CCC(C(=O)NCCc5ccccc5C)CC4)nnc(C)c3c2C)cc1	?	?	20µM*	-7%[10.9 µM]
SMILES	p53ts 32C tox	IkB signaling	p53ts 39C kill	Imprint erasure
Cc1nc(Nc2nc3ccccc3o2)nc2c1CCC2	13µM*	13%	16µM*	-90%
COc1ccccc1C(=O)Nc1cccc(-c2cn3ccsc3n2)c1	-29%	?	-30%	-13%
O=C(c1cc(-c2ccc3c(c2)OCO3)on1)N1CCOCC1	7.9µM*	?	7.9µM*	-85%
CC1=C(C(=O)NCc2cccc(F)c2)C2(CCCCCC2)OC1=O	3%	.	.	.
CCOc1ccc(CNC(=O)CSc2nnc(C)c3c(C)n(-c4ccccc4)nc23)cc1	2%	1%	25µM*	-8%[10.9 µM]
CCCCCCCCCCCCCCCC(=O)O[C@H](CC(=O)O)C[N+](C)(C)C	13µM*	-1%	?	-10%
CCc1nnc(NC(=O)c2ccc(OC)cc2OC)s1	16µM*	?	?	-45%
CS(=O)(=O)c1ccc2nc(NC(=O)c3ccco3)sc2c1	13µM*	?	13µM*	-79%
CCCNC(=O)Cn1nc(-c2ccc(C)c(C)c2)c2cnc3ccc(OC)cc3c21	-6%	0%	-18%	12%[10.9 µM]
c1cc2c(cc1C1CCCCC1)c1c3n2CCN[C@H]3CCC1	25µM*	?	10µM*	-22%
COc1ccc(C(=O)NCC(c2cccnc2)N2CCN(c3ccc(F)cc3)CC2)cc1OC (configuration not stated)	-5%	3%	-8%	-5%
CC1(C)C(O)CC[C@]2(C)C1CC[C@@]1(C)C2C(=O)C=C2[C@@H]3C[C@@](C)(C(=O)O)CC[C@@]3(C)CCC21C (some centres not stated)	5%	.	8%	3%
COc1cc(-n2c(=O)c3ccccc3n(Cc3cccc(Cl)c3)c2=O)cc(OC)c1OC	-26%	17%	-22%	-6%[10.9 µM]
COc1ccc(NC(=O)c2cc3ccccn3n2)cc1	10µM*	?	7.9µM*	-86%
CCc1ccc(S(=O)(=O)Nc2ccc3c(c2)n(C)c(=O)c(=O)n3C)cc1	-12%	0%	-21%	-13%[10.9 µM]
CCc1ccc2oc(-c3cc(N)ccc3O)nc2c1	13µM*	?	13µM*	-71%
Cc1ccc(C)c(CN2C(=O)N(c3cc(Cl)ccc3C)S(=O)(=O)c3ccccc32)c1	-1%	?	-11%	-14%[10.9 µM]
Nc1nc(-c2ccc3c(c2)OCCO3)cs1	?	-1%	?	-13%
Cc1ccc(CNC(=O)CC(C)S(=O)(=O)c2cc3c(cc2C)NC(=O)CO3)cc1 (configuration not stated)	-4%	.	.	.
COc1ccc(CNc2nc3c(-c4cccc(F)c4)nnn3c3ccccc23)cc1	?	-1%	13µM*	-8%[10.9 µM]
CCn1c(CC2C(=O)N(C)c3ccc(Br)cc32)nc2ccccc2c1=O (configuration not stated)	10%	3%	-29%	-22%[10.9 µM]
CC/C(C)=N/O	1%[1.84 µM]	1%	1%	-2%
Cc1c(N=c2c(=O)c3ccccc3c2=O)c(=O)n(-c2ccccc2)n1C	10µM*	?	13µM*	-47%
Cc1nc(CC(=O)Nc2ccc(N(C)C)cc2)cs1	0%	1%	-6%	-15%[10.9 µM]
Cc1ccc(C(=O)Nc2ccccc2C(=O)NC(C(=O)O)C(C)C)cc1 (configuration not stated)	?	.	10µM*	.
CCCOc1cccc(C2c3c(-c4ccccc4O)n[nH]c3C(=O)N2Cc2ccco2)c1 (configuration not stated)	?	?	32µM*	-11%[10.9 µM]
CC(=O)c1c(C)[nH]c(C(=O)Nc2ccc(C)cn2)c1C	2.5µM*	0%	5µM*	-79%
c1ccc2c(c1)Cn1nnnc1-2	6%	2%	-7%	14%
